# High-throughput results: PubChem BioAssay, The Scripps Research Institute Molecular Screening Center
# CHO-K1 Ca PAM = counter-screen for M1 PAMs: effect in parental CHO-K1 cells. ATP EC20, Fluo-8 calcium fluorescence; 0% at ATP EC20, 100% at ATP max. activation, % at 3 µM. actives 0.02% (n = 360,000);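 active = activation above the run cutoff, the mean activation of all test compounds plus 3 SD, cut at about 40% in these data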;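 also: peak over basal fluorescence ratio in a 140 s read after ATP addition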
# M1 PAM = potentiates human M1 receptor response to acetylcholine. activation, % at 3 µM. CHO-K1 hM1, Fluo-8 calcium fluorescence, ACh EC20; 0% = ACh EC20, 100% = maximal ACh. P11229. actives 0.088% (n = 360,000). AID 588819; in the data active = activation above about 19%, passing the limit was not always enough
# Target sequence (P11229 whole entry, looked up): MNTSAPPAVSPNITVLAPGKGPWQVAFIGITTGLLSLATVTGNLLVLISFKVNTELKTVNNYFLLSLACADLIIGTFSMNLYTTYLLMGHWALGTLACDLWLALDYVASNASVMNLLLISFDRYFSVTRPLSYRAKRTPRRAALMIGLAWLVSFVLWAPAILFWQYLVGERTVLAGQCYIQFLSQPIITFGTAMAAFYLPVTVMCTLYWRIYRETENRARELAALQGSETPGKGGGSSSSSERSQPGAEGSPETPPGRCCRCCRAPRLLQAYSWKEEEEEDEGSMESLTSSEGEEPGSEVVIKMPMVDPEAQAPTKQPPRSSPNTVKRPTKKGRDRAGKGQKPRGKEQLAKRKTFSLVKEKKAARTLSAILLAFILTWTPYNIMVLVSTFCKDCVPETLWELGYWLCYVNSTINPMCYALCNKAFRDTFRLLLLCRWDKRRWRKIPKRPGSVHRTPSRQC
# M1 antag = blocks human M1 muscarinic receptor. P11229. CHO-K1 hM1, Fluo-8 calcium fluorescence, ACh EC80 antagonist. inhibition, % at 3 µM. actives 1.3% (n = 360,000). AID 588852;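 active = percent inhibition above its own plate's cutoff, namely the mean of that plate's compound wells plus 3 SD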;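 also: peak over basal fluorescence ratio during 140 s after agonist addition; 0% = ACh EC80 plus DMSO and 100% = DMSO alone without agonist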
# M1 ag parental = M1 agonist counterscreen hit in parental CHO-K1 cells | Fluo-8 calcium fluorescence; scaled to maximal ATP response, vehicle zero | activation, % at 3 µM | actives 0.48% (n = 360,000) | AID 602248; in the data active = activation above about 15%;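 also: untransfected CHO-K1 host cells lacking M1 receptor as counterscreen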
# CHRM1 agonist = activates human CHRM1 receptor; activation, % at 3 µM; P11229; CHO-K1 hM1, Fluo-8 calcium fluorescence, agonist mode; 0% DMSO, 100% acetylcholine EC100; actives 0.33% (n = 360,000);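 active = activation above the run's mean compound activation plus 3 SD, cut at about 16% in these data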;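 also: peak over basal fluorescence ratio within a 140 s kinetic read after compound addition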
# CHO-K1 Ca antag = counter-screen for M1 antagonists: effect in parental CHO-K1 cells; actives 0.6% (n = 360,000); ATP-induced calcium, Fluo-8 fluorescence; inhibition, % at 3 µM;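 active = inhibition above a per-plate cutoff, the plate's mean sample inhibition plus 3 SD, cut at about 24% in these data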;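 also: 0% = DMSO plus EC80 ATP and 100% = DMSO alone without ATP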
# The depositor's hits bear a star. Compounds with a hit are over-represented: about 2.4% of the library has one in this group of screens.
SMILES,CHO-K1 Ca PAM,M1 PAM,M1 antag,M1 ag parental,CHRM1 agonist,CHO-K1 Ca antag
CCCOC(=O)c1ccc(Oc2coc3c(CN(CC)CC)c(O)ccc3c2=O)cc1,-4.6,-26.3,89.1*,-0.3,-11.1,3.2
CCCCCCn1c(=O)n2n(c1=O)C[C@]1(OC(=O)NC3CC3)CN(S(=O)(=O)c3ccc(C)cc3)C[C@]1(O)C2,-3.8,-3.5,12.5,-0.2,-3.3,7.3
CC1CCCC(C)N1C(=O)CSc1ncccn1 (stereo not drawn),4.2,5.7,-2.6,1.2,-3.5,-9.8
CCCn1nnnc1NCc1ccc(N2CCCC2)cc1,8.4,-26.8,57.7*,0.0,-7.0,-10.1
Fc1ccccc1Oc1nc(-c2ccncc2)nc2ccccc12,19.6,2.8,-3.5,0.9,-4.7,-8.6
O=C1c2ccccc2CC1Sc1nnc(-c2ccncc2)o1 (stereo not drawn),-7.1,4.0,-4.2,-0.2,0.8,23.9*
CCN(CC)c1ccc(C2C(C(=O)OC)=C(C)NC(C)=C2C(=O)OC)cc1,-3.9,-26.4,37.3*,-0.1,-7.0,4.1
CCn1c(=O)n(CCc2ccccc2)c(=O)c2c3c(sc21)CCCC3,6.9,-6.6,5.5,9.3,-1.6,9.0
O=C(NCCc1ccccc1)C1CCN(S(=O)(=O)c2ccc(-n3cnnn3)cc2)CC1,17.5,4.5,-8.4,1.2,-3.5,-4.2
O=C(Nc1ccc(OC(=O)c2ccco2)cc1)c1ccco1,-4.9,9.6,7.1,-0.1,2.1,28.0*
CC(C)c1ccc(NC(=O)C2C3C=CC4(O3)C2C(=O)N(CCCN2CCOCC2)C4C(=O)NC2CCCCC2)cc1 (stereo not drawn),6.3,6.0,-7.2,-0.2,-6.0,-7.3
COc1ccc(-c2cc(C(F)(F)F)nc(SCCC(=O)NCc3ccccc3)n2)cc1,-5.6,9.4,-12.2,-0.5,-1.4,28.9*
O=C(NC1CCCCC1)C(c1ccccc1)N1CCCC1 (stereo not drawn),4.1,-25.6,79.8*,0.3,-6.3,-3.1
CCC(=O)c1ccc2c(c1)N(CCCN(C)C)c1ccccc1S2,5.7,-25.2,94.4*,1.4,-5.5,-0.7
COc1ccc(S(=O)(=O)N2CCC(C(N)=O)CC2)cc1C(=O)N1CCCCCC1,13.3,3.5,-4.1,0.7,-6.6,-13.6
OC(C#CCN1CCCC1)(c1ccccc1)c1cccnc1 (stereo not drawn),-14.9,-27.8,99.5*,3.6,-9.3,12.7
COc1cc(C(=O)N[C@H](C(=O)OCC(=O)NC2CCCCCC2)C(C)C)cc(OC)c1OC,22.1,7.1,-10.9,1.9,-4.3,-25.6
O=C(NC(=S)Nc1ccc(S(=O)(=O)N2CCCCC2)cc1)c1ccccc1,-2.9,19.4*,-56.0,-0.1,1.1,4.5
Cc1cccc(NC(=O)C(CCC(N)=O)NC(=O)OCc2ccccc2)c1 (stereo not drawn),-6.8,2.9,6.5,0.4,-3.8,-2.4
CN(C)C(C)(C)/C=C/C(O)(c1ccccc1)c1ccccc1,-0.7,-25.9,100.0*,3.2,-7.9,-9.0
Cc1cc(Nc2ccccc2)nc(NCc2ccccc2)n1,2.1,-13.1,13.4,9.9,-1.7,27.1*
O=C(c1ccncc1)N1CCN(C2CCC(c3ccccc3)CC2)CC1 (stereo not drawn),4.0,-1.6,10.9,1.7,-0.5,-11.4
COc1cc(NC(=O)COc2cc(O)c3c(c2)OC(C)(C)CC3=O)cc(OC)c1OC,-18.3,-28.6,51.5*,18.2*,4.4,36.8*
OCC1(CCCc2ccccc2)CCN(Cc2cnc(N3CCOCC3)s2)CC1,-3.9,-4.8,5.8,2.9,18.6*,-11.5
Cc1cc(=O)oc2cc(NC(=O)CN3C(=O)NC(C)(c4ccccc4)C3=O)ccc12 (stereo not drawn),-17.6,0.2,10.3,0.1,-4.4,8.9
Clc1cccc(-c2ccc3nccn3c2)c1Cl,-8.5,1.0,-13.1,1.2,-6.6,9.7
COc1cccc(NC(=O)Cc2c(O)c3ccccc3[nH]c2=O)c1,-6.1,9.3,-12.6,0.0,-0.9,25.0*
CC(C)(C)c1nnc(N/N=C/c2cc(Br)ccc2O)n(N)c1=O,-4.4,-17.2,35.3*,11.4,4.0,15.0
Oc1ccc2ccccc2c1CNc1ccccn1,8.7,4.8,-7.1,0.3,-7.0,-6.2
COCCNC(=O)c1cccc(OC2CCN(Cc3ccc(C(=O)OC)cc3)CC2)c1,11.3,-17.2,70.5*,0.1,19.2*,-6.2
